TEAD-YAP block: TEAD-YAP interaction inhibition | inhibition, % at 9.12 µM | HEK-TIYL cells, TEAD-Gal4/YAP UAS-luciferase luminescence | hit rate 1.4% among 640,000 | AID 1259422; in the data active = inhibition above about 32%;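 also: 0% = median of test compound wells and 100% = reference inhibitor wells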
FBW7 act: human FBW7 E3 ligase activation, primary screen; AlphaScreen FBW7–phospho-cyclin E peptide binding, activator screen; normalized activity (activation), % at 26.1 µM; hit rate 0.13% among 650,000; in the data active = normalized activity above about 1.9%;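 also: purified mutant Fbw7 with reduced substrate affinity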
GPR151 activ: activators of human GPR151; Q8TDV0; PathHunter beta-arrestin GPR151 cells, luminescence; activation, % at 11.2 µM; hit rate 1% among 650,000; in the data active = activation above about 4.9%;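 also: 0% = median of compound wells and 100% = cells with positive control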
MITF primary: blocks human microphthalmia-associated transcription factor; AlphaScreen MITF homodimerization, bead proximity signal; inhibition, % at 2.6 µM; hit rate 0.91% among 650,000; in the data active = inhibition above about 50%;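 also: 0% = vehicle wells with protein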
Target sequence (O75030 whole entry, looked up): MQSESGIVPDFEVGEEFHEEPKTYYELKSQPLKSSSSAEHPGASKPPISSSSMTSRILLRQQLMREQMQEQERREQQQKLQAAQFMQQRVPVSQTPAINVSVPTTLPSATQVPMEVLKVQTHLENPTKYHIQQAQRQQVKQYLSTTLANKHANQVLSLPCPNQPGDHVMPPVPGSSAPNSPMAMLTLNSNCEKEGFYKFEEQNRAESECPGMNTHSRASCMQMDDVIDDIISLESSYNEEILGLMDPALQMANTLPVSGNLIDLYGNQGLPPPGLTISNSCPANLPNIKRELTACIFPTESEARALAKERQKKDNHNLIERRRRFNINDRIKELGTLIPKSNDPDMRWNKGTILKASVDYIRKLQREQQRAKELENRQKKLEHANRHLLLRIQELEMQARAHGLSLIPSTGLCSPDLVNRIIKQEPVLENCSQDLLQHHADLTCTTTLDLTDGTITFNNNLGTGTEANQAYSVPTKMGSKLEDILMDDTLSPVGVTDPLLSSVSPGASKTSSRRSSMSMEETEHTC
MITF inh conf: human MITF inhibition, confirmation; inhibition, % at 2.6 µM; shares compounds with MITF primary; hit rate 16% among 4,700; AlphaScreen MITF homodimerization, biotin/His-MITF beads;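 active = inhibition above a cutoff derived from the DMSO control wells, cut at about 28% in these data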;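 also: 0% = MITF dimer wells with DMSO only; inhibitors lower the bead chemiluminescence by keeping MITF from dimerizing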
AlphaScreen DR: optically interferes with AlphaScreen signal in dose response | hit rate 6% among 480 | IC50, µM | shares compounds with MITF primary | AlphaScreen optical interference counterscreen, cell-free; call rule not given here
AlphaScreen intf2: counter-screen: compounds optically interfering with AlphaScreen; LysRS AlphaScreen counterscreen, signal interference, triplicate; shares compounds with MITF primary; hit rate 7.6% among 4,700; inhibition, % at 2.6 µM; AID 1259376;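 active = inhibition above a cutoff derived from the DMSO control wells, cut at about 30% in these data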
Starred values were filed as active, the others as inactive; . = no result shown. Shown are actives, neighbours in structure and some others; about 3.5% of the full set was active somewhere.

SMILES	TEAD-YAP block	FBW7 act	GPR151 activ	MITF primary	MITF inh conf	AlphaScreen intf2	others
COc1ccc(OC)c(CN2CCN(Cc3cccc(Cl)c3)CC2)c1	-2	0	-1	73*	7	9
COc1cc(OC)c(OC)cc1CN1CCN(Cc2cccc(Br)c2)CC1	13	0	1	73*	11	22
CCOC(=O)c1c(N)sc2c1CCN(C)C2	5	0	1	2	.	.
CCCCOC(=O)c1ccc(NC(=O)c2cc(-c3ccc(Br)cc3)nc3ccccc23)cc1	-1	0	0	57*	10	9
CCCCOc1ccc(/C=C2\SC(=S)N(CC(=O)O)C2=O)cc1OC	-2	0	-1	1	.	.
O=C(CNC1CCCCC1)Nc1ccc(C(=O)N2CCCCC2)cc1	0	0	0	53*	7	14
O=C(Nc1ccc(Br)cc1Br)/C(=C\c1ccccc1F)NC(=O)c1ccc(Br)cc1	-9	0	0	-3	.	.
Cc1ccccc1-c1ccc(N2CCN(S(=O)(=O)c3cccs3)CC2)nn1	1	1	3	13	.	.
CCOC(=O)CNS(=O)(=O)c1ccc2[nH]cc(C(=O)O)c(=O)c2c1	2	0	1	52*	13	1
O=C(O)c1cccc(I)c1C(=O)O	5	0	4	-9	.	.
COc1cc2c(cc1OC)CN(CC(O)c1ccccc1)CC2 (stereo not given)	4	0	-1	51*	-5	-1
c1ccc(-c2nnc(-c3ccccc3)o2)cc1	-34	0	-7	2	.	.
CN1CCCN(Cc2ccc([N+](=O)[O-])s2)CC1	0	0	0	52*	4	6
CCN1CCN(C(C)C(=O)NC(c2ccccc2)c2ccccc2)CC1 (stereo not given)	-5	0	0	61*	11	14
CCCCS(=O)(=O)C1CCCCC1OC(=O)CCN1CCCCC1 (stereo not given)	9	0	-2	51*	15	0
Cc1ccc(CN2CCN(c3ccc([N+](=O)[O-])cc3)CC2)s1	2	1	0	70*	-3	3
COc1ccc(OC)c(C=C2C(=O)OC(C)(c3ccccc3)OC2=O)c1 (stereo not given)	-8	0	1	22	.	.
Cc1cc(OCCN2CCOCC2)ccc1[N+](=O)[O-]	-22	1	-3	60*	8	14
COc1cc(OC)cc(C(=O)N2CCN(Cc3ccccc3OC)CC2)c1	3	0	-1	61*	5	-1
COCC1CCCN(C(=O)c2cc(COc3cc(C)ccc3C)on2)C1 (stereo not given)	-28	0	-1	11	.	.
CCOC(=O)CNC(=O)CN1Cc2ccccc2C1=O	-8	0	2	-1	.	.
CCOc1ccc(CCNC(N)=O)cc1OCC	-7	0	0	13	.	.
Cc1ccc(C(=O)Nc2ccc(Br)cn2)cc1[N+](=O)[O-]	-61	0	0	-7	.	.
CCOc1ccccc1OCCN1CCOCC1	1	0	0	3	.	.
COc1ccc(CN2CCN(CCCc3ccccc3)CC2)c(OC)c1	-2	0	-1	74*	7	15
SMILES	TEAD-YAP block	FBW7 act	GPR151 activ	MITF primary	MITF inh conf	AlphaScreen intf2	others
O=C(CNCC1CCCCC1)Nc1ccc(CN2CCCCC2)cc1	-1	0	0	63*	10	14
Cc1cccc(NCC(=O)N/N=C/c2cc(I)ccc2O)c1	12	0	0	8	.	.
COc1cccc(NC(=O)c2sc3ncn(CC(=O)N4CCCCC4)c(=O)c3c2C)c1	-21	0	1	3	.	.
O=C(c1ccccc1)N1CCN(C(=O)c2cc3c(s2)CCCCC3)CC1	2	0	-1	8	.	.
CC(=O)Nc1ccc(C(=O)Nc2ccc(Br)cc2C)cc1	-14	0	-1	-4	.	.
COC(=O)C1=NN(C(=O)c2ccc(Br)cc2)C2C(=O)N(c3ccc(C)cc3)C(=O)C12 (stereo not given)	2	0	-1	4	.	.
COc1cc(CN2CCN(Cc3ccc(F)cc3)C(CCO)C2)cc(Cl)c1O (stereo not given)	-14	0	0	-7	.	.
O=C(O)c1ccc(N2C(=O)c3cccnc3C2=O)cc1	8	-1	0	40	.	.
Nc1cccc(-c2cnn3c(N4CCN(c5ccccn5)CC4)ccnc23)c1	-4	0	0	-3	.	.
CCOc1ccc(CN2CCN(Cc3ccc(OC)cc3)CC2)cc1	4	0	3	58*	20	16
COc1ccc(CCNC(=O)c2cc(Nc3ccnn3C)nc3ccccc23)cc1	-4	0	-2	69*	0	-2
O=C(CN1CCN(C(=O)NCc2ccc(Cl)cc2)CC1)c1cccs1	4	1	-2	59*	8	19
COc1ccccc1C(=O)N1CCN(c2ccccc2OC)CC1	8	0	2	-8	.	.
COc1cccc(C(=O)N[C@H]2C[C@H]3C(=O)N[C@H](C)C(=O)N3C2)c1	-5	0	-1	66*	-2	-7
Cc1cc(OCC(O)CNC2CCCC2)ccc1Cl (stereo not given)	8	0	-1	5	.	.
COCCNC(=O)c1cnc2scc(C)n2c1=O	6	0	1	76*	7	7
COc1ccc(NC(=O)c2cccnc2SC)c(OC)c1	-7	0	1	10	.	.
O=C(OCCCC(=O)N1CCOCC1)c1cc(-c2ccco2)nc2ccccc12	-7	0	-1	73*	77*	4	AlphaScreen DR=>6.6
COCCNCCCOc1c(C)cccc1C(C)(C)C	5	0	0	19	.	.
O=C(C1CCCO1)N1CCC(c2c[nH]c3ccccc23)(c2c[nH]c3ccccc23)CC1 (stereo not given)	6	0	2	11	.	.
CN(Cc1ccccc1)C1CCN(Cc2ccncc2)CC1	4	0	-1	81*	3	6
COc1cccc(C(O)c2cccs2)c1 (stereo not given)	-5	0	0	3	.	.
COc1ccc(OC(=O)c2cccc(C(=O)Oc3ccc(OC)cc3)n2)cc1	13	0	3	6	.	.
CCOc1ccc(CN2CCN(S(=O)(=O)c3ccc(OC)cc3)CC2)cc1	8	0	-1	57*	-4	-1
CC1CC(C)CN(C(=O)c2cccc3c2-c2ccccc2C3=O)C1 (stereo not given)	-9	0	-1	66*	5	-4
O=C(Nc1cccc([N+](=O)[O-])c1)C1(c2ccc([N+](=O)[O-])cc2)CCCC1	-10	0	1	2	.	.
CCOc1ccccc1OCCN1CCN(Cc2ccccc2)CC1	4	0	2	64*	-10	-5
Cc1cccc(NC(=O)c2ccc(NS(=O)(=O)c3ccc4[nH]cc(C(=O)O)c(=O)c4c3)cc2)c1	5	1	1	70*	41*	-5
CC#CC(=O)N1CCC(Cc2ccc(OC)cc2)(C(=O)OCC)CC1	-31	0	2	95*	2	-6
